Reference: PubChem BioAssay AID651844 (Broad Institute, 2012)
Entries with a potency or affinity are not part of this list. Results filed as inconclusive are left out. Values without a mark were called inactive.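 The calls were made as follows: active = every test run shows a luminescence drop with half-maximal concentration at most twice the top tested dose; inconclusive = test runs disagree, weak flat response, or unreliable curve fit; inactive = the rest.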

Test: NIH/3T3 fibroblast cytotoxicity, dose response, cytotoxicity control, cell-based, dry powder samples (AID 651844)
Conditions: NIH/3T3 viability, CellTiter-Glo ATP luminescence, 90 h; series mostly up to 16 µM; activity change, negative = cytotoxicity: at the top concentration
With `C[C@H]1CN([C@@H](C)CO)C(=O)c2cccc(NC(=O)c3ccncc3)c2O[C@@H]1CN(C)Cc1ccncc1` the “activity change, negative = cytotoxicity” value was -5.78%. In the case of `CC(C)N1C[C@H](C)[C@@H](CN(C)CC2CCOCC2)Oc2c(NC(=O)c3ccncc3)cccc2C1=O`, the “activity change, negative = cytotoxicity” value was -5.01%. For `CC(C)N1C[C@@H](C)[C@H](CN(C)Cc2ccc(Oc3ccccc3)cc2)Oc2c(cccc2N(C)C(=O)c2ccncc2)C1=O`, the “activity change, negative = cytotoxicity” value was 25.7%. In the case of `CC(C)N1C[C@H](C)[C@@H](CN(C)C(=O)OC(C)(C)C)Oc2c(C#N)cccc2C1=O`, the “activity change, negative = cytotoxicity” value was 9.56%. For `CC(C)N1C[C@H](C)[C@@H](CN(C)C(=O)OC(C)(C)C)Oc2c(NC(=O)c3ccccc3)cccc2C1=O`, the “activity change, negative = cytotoxicity” value was 14.7%. With `CC(C)N1C[C@H](C)[C@@H](CN(C)C(=O)OC(C)(C)C)Oc2c(NC(=O)c3ccncc3)cccc2C1=O` the “activity change, negative = cytotoxicity” value was -39.8%. For `C[C@@H]1CN([C@@H](C)CO)C(=O)c2cccc(NC(=O)c3ccncc3)c2O[C@H]1CN(C)Cc1ccc(C(=O)O)cc1`, the “activity change, negative = cytotoxicity” value was 4.51%. With `CC(C)N1C[C@H](C)[C@@H](CN(C)Cc2ccc(Cl)cc2)Oc2c(NC(=O)c3ccncc3)cccc2C1=O` the “activity change, negative = cytotoxicity” value was -8.69%. For `C[C@@H]1CN([C@@H](C)CO)C(=O)c2cccc(NC(=O)c3ccncc3)c2O[C@H]1CN(C)Cc1cccc(Cl)c1`, the “activity change, negative = cytotoxicity” value was -21.4%. For `CC(C)N1C[C@H](C)[C@@H](CN(C)C(=O)OC(C)(C)C)Oc2c(C(=O)O)cccc2C1=O`, the “activity change, negative = cytotoxicity” value was 9.41%. With `C[C@@H]1CN([C@@H](C)CO)C(=O)c2cccc(NC(=O)c3ccncc3)c2O[C@@H]1CN(C)Cc1ccc(Oc2ccccc2)cc1` the “activity change, negative = cytotoxicity” value was 10.2%. With `CC(C)N1C[C@H](C)[C@@H](CN(C)Cc2ccc(Oc3ccccc3)cc2)Oc2c(NC(=O)c3ccccn3)cccc2C1=O` the “activity change, negative = cytotoxicity” value was 25.1%. For `CC(C)N(C)C(=O)c1cccc(NC(=O)c2ccncc2)c1OCCCN(C)C(=O)OC(C)(C)C`, the “activity change, negative = cytotoxicity” value was -10.3%. In the case of `CCCn1ncc(CN(C)C[C@H]2Oc3c(NC(=O)c4ccncc4)cccc3C(=O)N(C(C)C)C[C@@H]2C)c1C`, the “activity change, negative = cytotoxicity” value was -12.5%. In the case of `CC(C)N1C[C@H](C)[C@@H](CN(C)C(=O)OC(C)(C)C)Oc2c(NC(=O)c3cccnc3)cccc2C1=O`, the “activity change, negative = cytotoxicity” value was -9.16%. With `CC(C)N(C)C(=O)c1cccc(NC(=O)c2ccncc2)c1OCCCN(C)Cc1ccc(Cl)cc1` the “activity change, negative = cytotoxicity” value was -12.2%. In the case of `CC(C)N1C[C@H](C)[C@@H](CN(C)Cc2ccc(Oc3ccccc3)cc2)Oc2c(NC(=O)c3ccccc3)cccc2C1=O`, the “activity change, negative = cytotoxicity” value was 15.6%. In the case of `C[C@@H]1CN([C@H](C)CO)C(=O)c2cccc(NC(=O)c3ccncc3)c2O[C@H]1CN(C)Cc1ccc2c(c1)OCO2`, the “activity change, negative = cytotoxicity” value was -24.7%. With `CC(C)N1C[C@H](C)[C@@H](CN(C)C(=O)OC(C)(C)C)Oc2c(C(=O)Nc3ccncc3)cccc2C1=O` the “activity change, negative = cytotoxicity” value was -15%. In the case of `C[C@H]1CN([C@@H](C)CO)C(=O)c2cccc(NC(=O)c3ccncc3)c2O[C@@H]1CN(C)Cc1ccc(C(=O)O)cc1`, the “activity change, negative = cytotoxicity” value was -2.16%. For `CC(C)N1C[C@H](C)[C@@H](CN(C)Cc2ccccc2)Oc2c(NC(=O)c3ccncc3)cccc2C1=O`, the “activity change, negative = cytotoxicity” value was -6.05%. In the case of `C[C@H]1CN([C@@H](C)CO)C(=O)c2cccc(NC(=O)c3ccncc3)c2O[C@@H]1CN(C)Cc1ccc(C(=O)Nc2ccccc2N)cc1`, the “activity change, negative = cytotoxicity” value was -10.9%. In the case of `C[C@H]1CN([C@@H](C)CO)C(=O)c2cccc(NC(=O)c3ccncc3)c2O[C@@H]1CN(C)Cc1ccccc1`, the “activity change, negative = cytotoxicity” value was -1.03%. In the case of `CC(C)N1C[C@H](C)[C@@H](CN(C)Cc2cccc(Cl)c2)Oc2c(NC(=O)c3ccncc3)cccc2C1=O`, the “activity change, negative = cytotoxicity” value was -14.4%. In the case of `CC(C)N1C[C@H](C)[C@@H](CN(C)C(=O)OC(C)(C)C)Oc2c(NC(=O)c3ccccn3)cccc2C1=O`, the “activity change, negative = cytotoxicity” value was 13.7%. For `COc1ccc(CN(C)C[C@H]2Oc3c(NC(=O)c4ccncc4)cccc3C(=O)N([C@@H](C)CO)C[C@@H]2C)cc1`, the “activity change, negative = cytotoxicity” value was -7.84%. For `CC(C)N1C[C@H](C)[C@@H](CN(C)Cc2ccccc2Cl)Oc2c(NC(=O)c3ccncc3)cccc2C1=O`, the “activity change, negative = cytotoxicity” value was -10.6%. For `CNC[C@H]1Oc2c(NC(=O)c3ccccc3)cccc2C(=O)N(C(C)C)C[C@@H]1C`, the “activity change, negative = cytotoxicity” value was -2.74%. For `C[C@H]1CN([C@@H](C)CO)C(=O)c2cccc(NC(=O)c3ccncc3)c2O[C@@H]1CN(C)Cc1ccc2c(c1)OCO2`, the “activity change, negative = cytotoxicity” value was -7.7%. For `CC(C)N1C[C@H](C)[C@@H](CN(C)Cc2ccc(Oc3ccccc3)cc2)Oc2c(NC(=O)c3cccnc3)cccc2C1=O`, the “activity change, negative = cytotoxicity” value was 11.5%. With `C[C@@H]1CN([C@@H](C)CO)C(=O)c2cccc(NC(=O)c3ccncc3)c2O[C@H]1CN(C)Cc1ccncc1` the “activity change, negative = cytotoxicity” value was 10.9%. In the case of `C[C@H]1CN([C@@H](C)CO)C(=O)c2cccc(NC(=O)c3ccncc3)c2O[C@@H]1CN(C)Cc1ccc(C(F)(F)F)cc1`, the “activity change, negative = cytotoxicity” value was -16.9%. For `CNC[C@@H]1Oc2c(NC(=O)c3ccncc3)cccc2C(=O)N(C(C)C)C[C@H]1C`, the “activity change, negative = cytotoxicity” value was -3.79%.
